Screening data from PubChem BioAssay.
HT1080NT lethal – qHTS for induction of synthetic lethality in tumor cells producing 2HG: qHTS for the HT-1080-NT fibrosarcoma cell line; actives 1.6% (n = 360,000); HT-1080-NT fibrosarcoma viability, CellTiter-Glo ATP luminescence, 48 h; Potency, µM (highest dose often 46.1 µM), usual class: cytotoxic; AID 686970, 2013;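 further: NT is the 2HG producing partner of a matched IDH1 knockdown line; nearly all actives have a fitted effect of over 55% in size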
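HT-1080-NT; 750 cells/well; 5% FBS RPMI; 48 h compound, 37 degrees C; CellTiter-Glo luminescence; curve fitting and curve-class assignment.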
IL1B secr inh – qHTS for Inhibitors of Inflammasome Signaling: IL-1-beta AlphaLISA Primary Screen; THP-1 LPS/ATP IL-1B secretion, AlphaLISA, 16 h; stronger effect = lower value; activity change, % at 57.5 µM; actives 4.7% (n = 360,000); in the data active means activity change below about -50%; inconclusive means mostly about -30% to -49%
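THP-1 cells pretreated 1 hr with compounds (up to 57.5 uM final), then stimulated with LPS (250 ng/mL final) plus ATP (1.25 mM final); secreted IL-1B measured by AlphaLISA after 16 hr, decreased signal indicating inhibition.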
KB-V1 MDR tox – qHTS assay for MDR1-selective chemotherapeutics: Primary screen using the drug-selected MDR subline cells KB-V1; actives 3.4% (n = 400,000); AID 1347076, 2019; Potency, µM (highest dose often 46.1 µM), hits mostly cytotoxic; KB-V1 MDR cells viability, CellTiter-Glo, 72 h; further: nearly all actives have a fitted effect of over 60% in size
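Cells of the MDR subline KB-V1 are plated, dosed with compound at multiple concentrations, and incubated 72 h at 37 degrees C; CellTiter-Glo is then added and luminescence read after 10 min.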
KB-3-1 tox – qHTS assay for MDR1-selective chemotherapeutics: Primary screen using the parental adenocarcinoma cell KB-3-1. KB-3-1 viability, CellTiter-Glo ATP luminescence, 72 h. Potency, µM (doses to about 46.1 µM), actives largely listed as cytotoxic. actives 1.4% (n = 400,000). AID 1347075, 2019; further: nearly all actives have a fitted effect of over 60% in size
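Screening of KB-3-1 cells (DMEM, 10% FBS, phenol-red free) ran from lowest to highest compound concentration; after 72 h at 37 °C viability was read luminescently and curves fitted.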
HT1080 IDH1KD tx – qHTS for induction of synthetic lethality in tumor cells producing 2HG: qHTS for the HT-1080-IDH1KD cell line; HT-1080 IDH1 knockdown viability, ATP luminescence, 48 h; actives 2% (n = 360,000); Potency, µM (highest dose often 46.1 µM), most hits filed as cytotoxic; AID 686971, 2013
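Assay cells: HT-1080 with IDH1 knockdown, 750 per well, RPMI/5% FBS. Exposure: 48 h at 37 °C following 2 h pre-incubation. Read: CellTiter-Glo luminescence; fitted concentration-response, curve class assigned.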
Large screens that a line does not name were inactive; ! = a repeat was not active. Most compounds without a hit are left out; they make up all but 8.8% or so of the library. Unless noted, the call rests on the fitted dose curve; in most records, active means well fitted curve in the direction sought with a large enough effect; inconclusive means small, poorly fitted or top-dose-only effect, or another doubt; inactive means no such curve, though single readings can be large; an effect the other way counts as inactive or inconclusive.

Cc1n[nH]c(C)c1CCCOc1ccccc1	none
Cc1ccc(CNC(=O)CS(=O)(=O)Cc2nc(-c3ccccc3C)oc2C)cc1	none (no result: HT1080NT lethal, IL1B secr inh, HT1080 IDH1KD tx)
CCc1ccc(C(=O)Nc2ccc(OC)c(S(=O)(=O)N3CCCCC3)c2)cc1	KB-3-1 tox inconclusive, HT1080 IDH1KD tx inconclusive
COc1cc(SC)ccc1C(=O)Nc1ccc(C)cc1C	HT1080NT lethal inconclusive, KB-V1 MDR tox 9.2µM
CCc1ccc(C(C(=O)NC2CCCC2)N(C(=O)/C=C/C(=O)Nc2cc(C)on2)c2ccccc2C)cc1 (stereo not given)	IL1B secr inh -63.2, KB-3-1 tox inconclusive
CCOC(=O)c1cnn(-c2ccc(C(=O)Nc3ccc(C(C)=O)cc3)cc2)c1N	none (no result: HT1080NT lethal, IL1B secr inh, HT1080 IDH1KD tx)
Cc1cc(C)cc(C(=O)Nc2ccc(N3CCN(C(=O)c4ccco4)CC3)cc2)c1	IL1B secr inh -52 (no result: KB-V1 MDR tox, KB-3-1 tox)
CCOc1ccc(CN(C)CC(=O)Nc2ccc([N+](=O)[O-])cc2Cl)cc1	KB-V1 MDR tox 16µM
COc1cc(CNn2nnnc2N)cc(Br)c1OCC(=O)NC(C)(C)C	none
O=C(Nc1ccc(N2CCN(C(=O)c3ccco3)CC2)cc1)c1ccccc1	none
COc1ccc(N(C)S(=O)(=O)c2cccc(C(=O)NCC(c3cccs3)N(C)C)c2)cc1 (stereo not given)	none
CCCCNC(=O)c1ccc2c(c1)N=C(CC)c1ccccc1S2	KB-V1 MDR tox 18.4µM, KB-3-1 tox inconclusive (no result: HT1080NT lethal, IL1B secr inh, HT1080 IDH1KD tx)
CCN(c1ccccc1)S(=O)(=O)c1ccc(C(=O)Nc2c(C)n(C)n(-c3ccccc3)c2=O)cc1	none
C/C(CC(=O)Nc1cccnc1)=N\NC(=O)C(=O)Nc1cccc(C)c1	none
Cn1c(-c2ccccc2)cnc1SCC(=O)N1CCCc2ccccc21	IL1B secr inh inconclusive, KB-V1 MDR tox 5.8µM
CCOC(=O)O[C@]1(C(=O)COC(=O)CC)CC[C@H]2[C@@H]3CCC4=CC(=O)C=C[C@]4(C)[C@H]3[C@@H](O)C[C@@]21C	none
O=C(CSc1ccccc1C(=O)NCc1ccccc1)NC1CCCCCCC1	IL1B secr inh -101, KB-V1 MDR tox 3.3µM
C/C(=N/NC(=O)c1cc(-c2cccc([N+](=O)[O-])c2)n[nH]1)c1cccc(O)c1	KB-3-1 tox inconclusive
Cc1cc(C)n(CC(O)COc2ccc3ccccc3c2)n1 (stereo not given)	KB-V1 MDR tox inconclusive
COc1ccc(S(=O)(=O)Nc2ccc3oc4c(c3c2)CCCC4)cc1	KB-V1 MDR tox inconclusive (no result: HT1080NT lethal, IL1B secr inh, HT1080 IDH1KD tx)
Cc1ccc(Cl)cc1Nc1nn2c(=O)c3ccc(C(=O)NCc4ccc(F)cc4)cc3nc2s1	none (no result: HT1080NT lethal, IL1B secr inh, HT1080 IDH1KD tx)
Nc1cc2c(cc1N)-c1ccccc1C2	IL1B secr inh -52, KB-V1 MDR tox inconclusive, KB-3-1 tox inconclusive
COC(=O)N1C(=O)[C@](Cc2ccccc2)(c2ccccc2)N1C(=O)OC	IL1B secr inh -103, KB-V1 MDR tox inconclusive
COC(=O)C1Cc2c([nH]c3ccccc23)C2CCC(=O)N12 (stereo not given)	none
COC(=O)N1C(=O)[C@@](c2ccccc2)(C2CCCCC2)N1C(=O)OC	HT1080NT lethal inconclusive, IL1B secr inh -103
CCc1cc(C(=O)NC2CCCc3c2cnn3-c2ccc(F)cc2F)no1 (stereo not given)	KB-V1 MDR tox inconclusive, KB-3-1 tox 14.6µM
CCc1nc(SCC(=O)c2ccc3c(c2)OCCO3)c2ccccc2n1	HT1080NT lethal inconclusive, IL1B secr inh -63, KB-V1 MDR tox inconclusive, KB-3-1 tox inconclusive, HT1080 IDH1KD tx inconclusive
CCN(CC)CC(O)COC(c1ccccc1)c1ccccc1 (stereo not given)	IL1B secr inh inconclusive
O[C@@H](c1cc(C(F)(F)F)nc2c(C(F)(F)F)cccc12)[C@H]1CCCCN1	HT1080NT lethal 9.2µM, IL1B secr inh inconclusive, KB-V1 MDR tox inconclusive, KB-3-1 tox 18µM!, HT1080 IDH1KD tx 21µM
C=CCN(CC=C)C(=O)c1ccc(OC2CCN(S(=O)(=O)N(C)C)CC2)cc1	KB-V1 MDR tox 21µM, KB-3-1 tox inconclusive
